JMJD2A Tudor inh – blocks the human JMJD2A Tudor domain | O75164 | AlphaScreen JMJD2A-Tudor / H3K4me3 peptide binding | Potency, µM (doses to about 114 µM), inactives show at the top dose activity change, negative = inhibition, actives largely listed as inhibitors | 4.4% of 390,000 active | AID 504339; note: potency is the fitted concentration of half-maximal effect; % is set by controls: 0 for no effect and ±100 for the full control effect; nearly all actives have a fitted effect of over 50% in size
Target sequence (O75164 whole entry, looked up, the tested form may be a part): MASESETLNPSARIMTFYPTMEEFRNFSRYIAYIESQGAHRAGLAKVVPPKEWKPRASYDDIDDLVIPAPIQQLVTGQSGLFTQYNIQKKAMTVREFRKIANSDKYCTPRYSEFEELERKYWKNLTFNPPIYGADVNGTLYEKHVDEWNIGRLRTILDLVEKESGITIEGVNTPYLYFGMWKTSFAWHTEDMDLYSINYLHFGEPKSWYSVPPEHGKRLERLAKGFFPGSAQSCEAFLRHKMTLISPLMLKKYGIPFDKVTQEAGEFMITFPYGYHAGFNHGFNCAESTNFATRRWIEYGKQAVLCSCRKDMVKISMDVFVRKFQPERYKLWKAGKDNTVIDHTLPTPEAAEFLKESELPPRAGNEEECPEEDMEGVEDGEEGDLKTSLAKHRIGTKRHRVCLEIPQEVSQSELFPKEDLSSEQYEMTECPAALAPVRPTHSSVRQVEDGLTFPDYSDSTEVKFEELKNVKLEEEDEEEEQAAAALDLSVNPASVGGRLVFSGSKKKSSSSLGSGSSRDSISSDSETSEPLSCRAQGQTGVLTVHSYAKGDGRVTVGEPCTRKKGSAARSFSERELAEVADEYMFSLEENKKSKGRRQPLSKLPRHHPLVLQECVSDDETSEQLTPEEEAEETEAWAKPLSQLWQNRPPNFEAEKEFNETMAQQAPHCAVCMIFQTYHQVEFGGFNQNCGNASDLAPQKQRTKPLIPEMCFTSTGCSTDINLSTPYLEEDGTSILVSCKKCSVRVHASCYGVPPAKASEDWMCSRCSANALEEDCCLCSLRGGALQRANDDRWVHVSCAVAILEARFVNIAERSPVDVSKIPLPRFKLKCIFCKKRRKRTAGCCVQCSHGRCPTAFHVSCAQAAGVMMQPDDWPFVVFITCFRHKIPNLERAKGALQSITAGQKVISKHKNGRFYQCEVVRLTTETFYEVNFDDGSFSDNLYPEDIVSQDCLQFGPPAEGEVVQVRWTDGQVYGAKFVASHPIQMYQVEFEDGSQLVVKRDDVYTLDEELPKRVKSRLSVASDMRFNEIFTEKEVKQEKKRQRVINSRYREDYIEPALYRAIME
G9a block – G9a (human) methyltransferase inhibition | G9a H3K9 monomethylation, AlphaScreen, 2 h | Potency, µM (doses to about 102 µM), inactives show at the highest dose activity, negative = inhibition, most hits filed as inhibitors | 8.8% of 350,000 active; note: potency is the fitted concentration of half-maximal effect; % is set by controls: 0 for no effect and ±100 for the full control effect; nearly all actives have a fitted effect of over 75% in size
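Readings reflect AlphaScreen signal from monomethyl-H3K9 antibody detection. HMT at 20 nM; substrate b-H3K9 500 nM; cofactor SAM 20 uM; 2 h RT reaction; compounds tested as titrations in qHTS with 15 min preincubation.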
BAZ2B block – BAZ2B (human) inhibition. Q9UIF8. AlphaScreen BAZ2B-H3K14Ac peptide displacement. Potency, µM (highest dose often 114 µM), for the others: at the highest dose activity change, negative = inhibition, usual class: inhibitors. 4.4% of 360,000 active; note: potency is the fitted concentration of half-maximal effect; % is set by controls: 0 for no effect and ±100 for the full control effect; nearly all actives have a fitted effect of over 60% in size
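BAZ2B (50 nM) with biotin-H3(5-23)K14Ac peptide (50 nM) in PBS pH 7.4, 0.01% Tween-20, preformed 30 min, then compound 30 min at room temperature; top concentration 110uM. AlphaScreen streptavidin donor/nickel chelate acceptor beads (10 ug/mL final), 20 min dark, signal read.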
PLK1 PBD block – PLK1 (human) polo-box domain binding inhibition | P53350 | Plk1 PBD binding of FITC phosphopeptide, fluorescence polarization | Potency, µM, inactives show max response, negative = inhibition, usual class: inhibitors | 2.8% of 360,000 active | AID 720504; note: potency is the fitted concentration of half-maximal effect; series mostly up to about 57 µM; % is set by controls: 0 for no effect and ±100 for the full control effect; nearly all actives have a fitted effect of over 65% in size
PI5P4Ka inh – blocks human PI5P4K alpha kinase activity; AID 652105; PI5P4Kalpha enzyme, ADP-Glo luminescence, 60 min; active compounds read low; 1.2% of 330,000 active; max response, %; active = max response of -50% or lower; inconclusive = between -30% and -50%; inactive = -30% or higher; note: value at the top dose of about 77 µM; % is set by controls: 0 for no effect and ±100 for the full control effect
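Enzyme plus substrate dispensed, test compounds pinned in, then ATP (5 microM final) added. After 60 min at RT, ADP-Glo reagent 1 for 45 min and reagent 2 for 30 min preceded luminescence imaging.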
HP1b chromo inh – blocks HP1-beta chromodomain binding to methylated histone tails. P83916. AlphaScreen HP1-beta / biotin-H3K9me3 peptide binding. Potency, µM (series often up to 114 µM), for the others: at the top dose activity change, negative = inhibition, hits mostly inhibitors. 0.56% of 390,000 active; note: potency is the fitted concentration of half-maximal effect; nearly all actives have a fitted effect of over 70% in size
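HP1-beta protein (50 nM final) preincubated 30 min at room temperature with biotinylated H3(1-18)K9me3 peptide (50 nM) in PBS pH 7.4, 0.01% Tween-20, then compound added for 30 min. AlphaScreen streptavidin donor/nickel chelate acceptor beads (10 ug/mL final), 30 min dark, luminescence read.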
* = called active by the depositor; ? = inconclusive; nt = no result shown; [ ] = another dose, or the depositor's remark. The list is not random: actives were taken first. Their share in the collection is about 12%. Unless noted, calls come from the whole dose curve; as a rule, active = well fitted curve in the direction sought with a large enough effect; inconclusive = small, poorly fitted or top-dose-only effect, or another doubt; inactive = no such curve, though single readings can be large; an effect the other way counts as inactive or inconclusive.

SMILES	JMJD2A Tudor inh	G9a block	BAZ2B block	PLK1 PBD block	PI5P4Ka inh	HP1b chromo inh
COc1ccc(NC(=O)CNC(c2ccccc2)c2ccccc2)cc1Cl	-2.1%	26.0%	4.7%	-8.6%	11.7	14.5%
O=C(O)C1Cc2ccccc2CN1C(=O)COc1ccc(Cl)cc1 (configuration not stated)	-1.4%	44.7µM*	-18.8%	-5.0%	-8.7	17.7%
Cc1cc(Br)ccc1OCCCCN1CCCCC1	1.58µM*	?	50.1µM*	-1.6%	0.8	?
C/C(=N\Nc1nc(N2CCCCC2)nc(N2CCOCC2)n1)c1ccccc1O	-32.9%	-1.2%	-28.5%	-7.0%	15.8	16.1%
O=C(O)C(c1ccccc1)C(c1ccccc1)c1ccccc1 (configuration not stated)	-4.9%	-48.4%	50.1µM*	-1.6%	-1.7	50.7%
Oc1ccc2c(c1)C1CCCC1(N1CCOCC1)O2 (configuration not stated)	-19.9%	8.91µM*	?	1.4%	-7.5	?
Cc1cc(N/N=C/c2ccco2)c2ccccc2n1	?	nt	-11.3%	23.8µM*	-26.8	5.9%
Nc1ccccc1O	-18.6%	-2.2%[0.501 µM]	-22.9%	-7.5%	2.6	1.6%
Oc1cc(NCc2cccnc2)ccc1-c1nc2ccccc2o1	-1.4%	25.5%[12.7 µM]	-2.5%	0.3%	15.8	39.2%
CC1(C)Cc2c(cnn2-c2ccc(F)cc2)C(NC(=O)c2ccco2)C1 (configuration not stated)	-6.9%	10.6%	-9.7%	1.5%	-3.7	39.8%
COc1ccc(OC)c(NC(=O)c2ccc3c(c2)c(C)c(C)n3Cc2ccc(F)cc2)c1	?	?	25.1µM*	nt	nt	15.3%
COc1ccccc1CNc1ccc(-c2nc(-c3cccnc3)no2)cc1[N+](=O)[O-]	-6.0%	-7.2%[59 µM]	0.4%	nt	nt	14.4%
CC(NC(=O)OCc1ccccc1)C(=O)Oc1cc2oc(=O)cc(-c3ccccc3)c2cc1Cl (configuration not stated)	1.7%	18.0%[59 µM]	-4.9%	-21.5%	-61.8*	75.2%
COc1cccc(/C=N/NC(=O)c2c(C)nc3ccc(Cl)cn23)c1O	56.2µM*	-9.6%	8.91µM*	17.1%	1.5	23.4%
CCCC[C@@H]1C=C(C(=O)O)[C@H](c2ccc(C)cc2)N1S(=O)(=O)c1ccc(C)cc1	-12.3%	nt	nt	-14.5%	4.6	15.9%
Cc1cccc(OCc2nc(CC(=O)Nc3ccc(C)c(C)c3)cs2)c1	-0.7%	2.0%[59 µM]	-6.6%	nt	nt	46.2%
COc1cc(C(C[N+](=O)[O-])c2c(N)n(C)c(=O)n(C)c2=O)ccc1O (configuration not stated)	-8.7%	50.1µM*	-26.8%	-5.0%	-3.2	-4.2%
NC(=S)NN=Cc1nccc2ccccc12	17.8µM*	nt	nt	-14.9%	-9.5	-5.6%[57 µM]
CCc1ccc(OC(=O)/C=C/c2ccco2)cc1	79.7%	nt	?	-4.9%	-1.3	-19.5%
CCn1c(C)nc2cc(C(=O)NNC(=S)Nc3ccc(Cl)cc3Cl)ccc21	-35.0%	-12.8%[59 µM]	27.0%	-28.0%	-10.7	?
COc1ccc(COC(=O)N/C=C/c2ccco2)cc1	-2.8%	50.1µM*	-27.5%	-2.3%	-14.0	24.1%
CC(C)C(=O)O/N=C(\N)c1ccccn1	-2.8%	-26.4%[59 µM]	3.9%	-6.4%	-3.9	16.9%
Cc1ccc(CNS(=O)(=O)c2c(C)nc3sc(C)cn3c2=O)cc1	-6.2%	-31.5%[59 µM]	-10.6%	nt	nt	26.1%
CC(C)C(=O)NC(=S)Nc1nnn(C)n1	1.12µM*	8.91µM*	56.2µM*	-14.0%	3.4	?
Cc1cccc(-c2cc3nc(C)cc(C)n3n2)c1	-42.3%	60.9%	15.7%	21.2µM*	-3.0	9.2%
Oc1ccccc1Nc1nc(-c2ccccc2)c2cc(Cl)ccc2n1	-24.7%	-11.2%[59 µM]	-15.1%	nt	nt	23.3%
